In PubChem BioAssay AID1159580 (chemical genetic matrix, 2015):
Several values for one entry are separate records, joined by “and”; a condition that tells them apart may be missing. Identical values can stand only once. About 2,000 (36%) of roughly 5,500 compounds were called active. Another 18% or so got no clear call; they are omitted. Cut-off read from the data, not from the text of the source: active = normalized growth mostly below about 0.91 (no sharp cut-off); inconclusive = no clear call, values can overlap the other calls; inactive = mostly above about 0.92. This is one part of the list.

Experiment: chemical genetic growth profiling, strain panel (AID 1159580);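 note: tested at 20 µM; growth read once vehicle control cultures reached saturation at 30 °C; 1 = growth at the plate median or of vehicle wells; lower values mean less growth of the strain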
Conditions: S. cerevisiae deletion strains, growth OD
[1] = locus YDR150W, strain NUM1, active compounds read low
[2] = locus YGR078C, strain PAC10, active compounds read low
[3] = locus YJR075W, strain HOC1, active compounds read low
[4] = locus YMR307W, strain GAS1, active compounds read low
[5] = locus YNL153C, strain GIM3, active compounds read low
[6] = locus YPL241C, strain CIN2, active compounds read low

Measured: normalized growth

COc1ccc(C(=O)CC(=O)O)c2c1C=CC(C)(C)O2
inactive: locus YAL021C, strain ccr4, active compounds read low 1 | locus YAL026C, strain drs2, active compounds read low 1 | locus YAL030W, strain snc1, active compounds read low 0.992 | locus YBL061C, strain skt5, active compounds read low 0.999 | locus YBR009C, strain hhf1, active compounds read low 1.01 | locus YBR021W, strain FUR4, active compounds read low 0.986 | locus YBR023C, strain chs3, active compounds read low 1.01 | locus YBR171W, strain sec66, active compounds read low 0.986 | locus YBR229C, strain ROT2, active compounds read low 0.983 | locus YBR231C, strain swc5, active compounds read low 0.987 | locus YBR279W, strain paf1, active compounds read low 1.01 | locus YCL011C, strain gbp2, active compounds read low 1.01 | locus YCL016C, strain dcc1, active compounds read low 1.02 | locus YCL029C, strain bik1, active compounds read low 0.997 | locus YCL061C, strain MRC1, active compounds read low 1 | locus YCL069W, strain vba3, active compounds read low 1.01 | locus YCR088W, strain abp1, active compounds read low 0.995 | locus YDL005C, strain med2, active compounds read low 0.983 | locus YDL035C, strain GPR1, active compounds read low 1.02 | locus YDL040C, strain nat1, active compounds read low 1 | locus YDL074C, strain BRE1, active compounds read low 1 | locus YDL101C, strain DUN1, active compounds read low 1.01 | locus YDL185W, strain tfp1, active compounds read low 0.988 | locus YDL192W, strain arf1, active compounds read low 0.996 | locus YDR001C, strain nth1, active compounds read low 0.995 | locus YDR069C, strain doa4, active compounds read low 0.984 | locus YDR101C, strain arx1, active compounds read low 0.995 | locus YDR137W, strain rgp1, active compounds read low 1.03 | [1] 0.999 | locus YDR159W, strain sac3, active compounds read low 0.956 | locus YDR162C, strain NBP2, active compounds read low 1.06 | locus YDR195W, strain ref2 0.962 | locus YDR297W, strain sur2, active compounds read low 0.997 | locus YDR318W, strain mcm21, active compounds read low 0.997 | locus YDR334W, strain swr1, active compounds read low 0.997 | locus YDR335W, strain msn5, active compounds read low 1.01 | locus YDR388W, active compounds read low 1.01 | locus YDR392W, strain spt3, active compounds read low 0.96 | locus YDR502C, strain sam2, active compounds read low 1.02 | locus YEL003W, strain gim4, active compounds read low 0.999 | locus YEL037C, strain rad23, active compounds read low 0.999 | locus YEL061C, strain CIN8, active compounds read low 0.998 | locus YER015W, strain faa2, active compounds read low 1.01 | locus YER016W, strain bim1, active compounds read low 0.99 | locus YER110C, active compounds read low 0.977 | locus YER111C, strain swi4, active compounds read low 1 | locus YER155C, strain BEM2 (second series), active compounds read low 0.99 | locus YER155C, strain BEM2, active compounds read low 0.983 | locus YER167W, strain BCK2, active compounds read low 0.993 | locus YFR010W, strain ubp6, active compounds read low 0.994 | locus YGL078C, strain dbp3, active compounds read low 0.994 | locus YGL086W, strain mad1, active compounds read low 0.99 | locus YGL167C, strain pmr1, active compounds read low 0.994 | locus YGL173C, strain kem1, active compounds read low 0.99 | locus YGL227W, strain vid30, active compounds read low 0.981 | locus YGL240W, strain doc1, active compounds read low 1.02 | locus YGL248W, strain PDE1, active compounds read low 1 | locus YGL253W, strain hxk2, active compounds read low 1 | [2] 1.03 | locus YGR135W, strain pre9, active compounds read low 0.992 | locus YGR252W, strain gcn5, active compounds read low 0.979 | locus YHR013C, strain ard1, active compounds read low 1.02 | locus YHR027C, strain rpn1, active compounds read low 0.982 | locus YHR030C, strain SLT2, active compounds read low 0.997 | locus YHR079C, strain IRE1 (second series), active compounds read low 0.991 | locus YHR079C, strain IRE1, active compounds read low 0.987 | locus YHR094C, strain hxt1, active compounds read low 1 | locus YHR129C, strain ARP1, active compounds read low 0.998 | locus YHR142W, strain chs7, active compounds read low 1 | locus YHR200W, strain rpn10, active compounds read low 0.987 | locus YIL066C, strain RNR3, active compounds read low 1.02 | locus YIL073C, strain SPO22, active compounds read low 1.04 | locus YIL125W, strain kgd1, active compounds read low 1.01 | locus YIR030C, strain dcg1, active compounds read low 0.993 | locus YJL092W, strain hpr5, active compounds read low 1 | locus YJL095W, strain BCK1 (second series), active compounds read low 0.99 | locus YJL095W, strain BCK1, active compounds read low 1.05 and 1.08 | locus YJL115W, strain asf1, active compounds read low 1 | locus YJL129C, strain trk1, active compounds read low 1 | locus YJL134W, strain LCB3, active compounds read low 0.995 | locus YJL154C, strain vps35, active compounds read low 0.996 | locus YJL164C, strain tpk1, active compounds read low 1.01 | locus YJL166W, strain qcr8, active compounds read low 1 | locus YJL168C, strain set2, active compounds read low 0.998 | locus YJL187C, strain SWE1 (second series), active compounds read low 1.02 | locus YJL187C, strain SWE1, active compounds read low 1.01 | locus YJR043C, strain POL32, active compounds read low 1.04 | locus YJR066W, strain TOR1, active compounds read low 0.949 | [3] 1.02 | locus YKL009W, strain mrt4, active compounds read low 1.03 | locus YKL068W, active compounds read low 0.992 | locus YKL085W, strain MDH1 (second series), active compounds read low 1 | locus YKL085W, strain MDH1, active compounds read low 1 | locus YKL160W, strain elf1, active compounds read low 1.01 | locus YKL190W, strain CNB1, active compounds read low 0.994 | locus YKR001C, strain vps1, active compounds read low 0.994 | locus YKR026C, strain gcn3, active compounds read low 0.995 | locus YKR091W, strain srl3, active compounds read low 0.997 | locus YLL001W, strain dnm1, active compounds read low 1.01 | locus YLL026W, active compounds read low 1 | locus YLL041C, strain sdh2, active compounds read low 1.01 | locus YLR027C, strain aat2, active compounds read low 1.01 | locus YLR039C, strain RIC1, active compounds read low 1.08 | locus YLR058C, strain SHM2, active compounds read low 0.996 | locus YLR102C, strain apc9, active compounds read low 0.992 | locus YLR113W, strain HOG1, active compounds read low 1.07 | locus YLR221C, strain rsa3, active compounds read low 0.99 | locus YLR258W, strain gsy2, active compounds read low 1 | locus YLR262C, strain YPT6 (second series), active compounds read low 1.03 | locus YLR262C, strain YPT6, active compounds read low 1.06 | locus YLR268W, strain sec22, active compounds read low 1.01 | locus YLR320W, strain mms22, active compounds read low 0.987 | locus YLR330W, strain CHS5, active compounds read low 0.995 | locus YLR342W, strain FKS1 (second series), active compounds read low 1 | locus YLR342W, strain FKS1, active compounds read low 0.999 | locus YLR357W, strain rsc2, active compounds read low 0.959 | locus YLR370C, strain arc18, active compounds read low 1.03 | locus YLR371W, strain rom2, active compounds read low 0.997 | locus YLR384C, strain iki3, active compounds read low 0.99 | locus YLR418C, strain cdc73, active compounds read low 0.998 | locus YML016C, strain PPZ1, active compounds read low 0.99 | locus YML032C, strain rad52, active compounds read low 1 | locus YML120C, strain ndi1, active compounds read low 1.01 | locus YML124C, strain tub3, active compounds read low 0.997 | locus YMR058W, strain fet3, active compounds read low 1.01 | locus YMR078C, strain ctf18, active compounds read low 0.977 | locus YMR125W, strain sto1, active compounds read low 0.994 | locus YMR129W, active compounds read low 1 | locus YMR205C, strain PFK2, active compounds read low 1.01 | locus YMR223W, strain ubp8, active compounds read low 1.01 | locus YMR231W, strain pep5, active compounds read low 0.994 | locus YMR263W, strain SAP30, active compounds read low 1.01 | [4] 0.939 | locus YNL067W, strain RPL9B, active compounds read low 1.04 | locus YNL071W, strain lat1, active compounds read low 1.01 | [5] 1.04 | locus YNL183C, strain NPR1, active compounds read low 0.995 | locus YNL209W, strain ssb2, active compounds read low 1.01 | locus YNL233W, strain BNI4, active compounds read low 1.03 | locus YNL248C, strain rpa49, active compounds read low 0.903 | locus YNL250W, strain rad50, active compounds read low 0.981 | locus YNL271C, strain bni1, active compounds read low 0.984 | locus YNL298W, strain CLA4, active compounds read low 0.979 | locus YNL307C, strain MCK1, active compounds read low 0.99 | locus YNL322C, strain KRE1 (second series), active compounds read low 1.01 | locus YNL322C, strain KRE1, active compounds read low 0.998 | locus YNR049C, strain mso1, active compounds read low 1.02 | locus YNR052C, strain pop2, active compounds read low 0.985 | locus YOL006C, strain TOP1, active compounds read low 1.11 | locus YOL012C, strain htz1 0.738 | locus YOL147C, strain pex11, active compounds read low 0.993 | locus YOR001W, strain rrp6, active compounds read low 0.971 | locus YOR061W, strain CKA2, active compounds read low 0.993 | locus YOR069W, strain VPS5, active compounds read low 0.989 | locus YOR070C, strain gyp1, active compounds read low 1 | locus YOR080W, strain dia2, active compounds read low 0.994 | locus YOR083W, strain WHI5, active compounds read low 1.01 | locus YOR106W, strain vam3, active compounds read low 1.03 | locus YOR136W, strain idh2, active compounds read low 0.985 | locus YOR144C, strain elg1, active compounds read low 0.999 | locus YOR184W, strain ser1, active compounds read low 1.03 | locus YOR231W, strain MKK1, active compounds read low 0.994 | locus YOR265W, strain rbl2, active compounds read low 1.02 | locus YOR270C, strain vph1, active compounds read low 0.995 | locus YOR290C, strain snf2, active compounds read low 0.997 | locus YOR316C, strain cot1, active compounds read low 0.996 | locus YPL051W, strain arl3, active compounds read low 1.01 | locus YPL078C, strain atp4, active compounds read low 1.03 | locus YPL106C, strain sse1, active compounds read low 0.987 | locus YPL240C, strain hsp82, active compounds read low 0.999 | [6] 0.996 | locus YPL256C, strain CLN2, active compounds read low 0.997 | locus YPR119W, strain clb2, active compounds read low 1 | locus YPR141C, strain kar3, active compounds read low 0.991 | locus YPR163C, strain tif3, active compounds read low 0.992 | locus YPR167C, strain met16, active compounds read low 0.995 | strain wtn01, active compounds read low 0.991

CC(=O)c1c(O)c(C)c(O)c(Cc2c(O)c3c(c(C(=O)/C=C/c4ccccc4)c2O)OC(C)(C)C=C3)c1O
inactive: locus YAL013W, strain DEP1, active compounds read low 0.909 | locus YAL040C, strain CLN3, active compounds read low 1 | locus YDR363W, strain ESC2, active compounds read low 0.999 | locus YER002W, strain NOP16, active compounds read low 1.06 | [2] 0.989 | locus YGR229C, strain SMI1, active compounds read low 0.876 | [5] 0.857 | locus YNL175C, strain NOP13, active compounds read low 1.06 | locus YNL197C, strain WHI3, active compounds read low 1.01 | locus YNL224C, strain SQS1, active compounds read low 1.01 | locus YOR083W, strain WHI5 (second series), active compounds read low 0.898
active: locus YCL061C, strain MRC1 (second series), active compounds read low 0.917 | [1] 0.883 | [3] 0.877 | [4] 0.877 | locus YPL055C, strain LGE1, active compounds read low 0.881 | [6] 0.902
